# Screening data from PubChem.
# Shown are actives, neighbours in structure and some others; about 7.3% of the full set was active somewhere.
# Tau ThT inhib: inhibitors of human tau fibril formation, thioflavin T binding; P10636; recombinant tau K18 P301L, heparin-induced fibrillization, ThT fluorescence; Potency, µM (doses to about 57.4 µM), actives largely listed as inhibitors; 270,000 tested, 2.1% active; AID 1460; further: nearly all actives have a fitted effect of over 55% in size
# Target sequence (P10636 561-689 P618L limits assumed): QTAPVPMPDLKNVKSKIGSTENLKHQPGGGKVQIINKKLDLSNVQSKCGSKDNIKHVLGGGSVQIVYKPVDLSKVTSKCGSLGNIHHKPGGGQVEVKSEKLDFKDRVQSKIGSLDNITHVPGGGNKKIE
#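 Fibril formation assay: tau K18 P301L at 15 uM with trace Alexa 594 label, heparin inducer 20 uM, pH 7 sodium acetate buffer, 37 C for 6 hr; endpoint ThT signal.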
# RORgamma inh: inhibitors of mouse ROR gamma transcriptional activity; AID 2551; 310,000 tested, 5.4% active; Potency, µM (titrated, usually from 53.6 µM), hits mostly inhibitors; P51450; Drosophila S2 Gal4-RORgamma UAS-luciferase reporter, 20 h; further: nearly all actives have a fitted effect of over 60% in size
# Target sequence (P51450 whole entry, looked up, the tested form may be a part): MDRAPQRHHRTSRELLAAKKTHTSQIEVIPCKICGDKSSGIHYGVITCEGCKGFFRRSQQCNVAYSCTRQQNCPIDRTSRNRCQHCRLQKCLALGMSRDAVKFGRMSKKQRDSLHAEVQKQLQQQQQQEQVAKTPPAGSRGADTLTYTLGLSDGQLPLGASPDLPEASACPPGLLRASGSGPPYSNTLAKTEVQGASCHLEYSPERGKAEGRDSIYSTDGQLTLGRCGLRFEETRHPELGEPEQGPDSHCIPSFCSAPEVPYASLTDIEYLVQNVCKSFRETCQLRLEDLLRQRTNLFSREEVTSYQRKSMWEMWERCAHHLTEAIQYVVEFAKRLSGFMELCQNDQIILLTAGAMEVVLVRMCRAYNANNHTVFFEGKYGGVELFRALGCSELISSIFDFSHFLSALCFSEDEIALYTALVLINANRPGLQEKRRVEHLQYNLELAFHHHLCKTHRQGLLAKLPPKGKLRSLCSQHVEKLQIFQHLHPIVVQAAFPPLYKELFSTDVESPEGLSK
#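 Stable Schneider cell line, Gal4 DNA-binding domain fused to ROR gamma, UAS-luciferase. Cmpd 1 hr RT → CuSO4 700 uM final → 20 hr RT → luciferase reagent 10 min → luminescence.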
# Tau fibril FP: tau fibrillization inhibition (FP). Potency, µM (highest dose often 57.7 µM), usual class: inhibitors. P10636. 280,000 tested, 0.39% active. K18 P301L tau heparin fibrillization, Alexa594 FP, 6 h; further: nearly all actives have a fitted effect of over 55% in size
#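 Read-out: fluorescence polarization of Alexa 594-labeled tau (0.24 uM), 555 nm excitation, 632 nm emission. Mixtures held 15 uM unlabeled K18 P301L, compound and 20 uM heparin, pH 7 acetate buffer, incubated 6 hr at 37 C.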
# VP16 counter: Gal4-VP16 reporter inhibition counter-screen | Drosophila S2 Gal4-VP16 UAS-luciferase, luminescence, 20 h | 310,000 tested, 3.5% active | Potency, µM (highest dose often 53.6 µM), hits mostly inhibitors | AID 2546;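 further: Gal4-VP16 expression switched on by copper sulfate through the metallothionein promoter; nearly all actives have a fitted effect of over 50% in size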
# Tau fluor counter: counter-screen for tau fibril formation inhibitors | 280,000 tested, 0.93% active | tau K18 P301L Alexa594 fluorescence, heparin fibrillization | Potency, µM (titrated, usually from 57.7 µM); further: nearly all actives have a fitted effect of over 55% in size
#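 Human tau K18 P301L (15 uM unlabeled, 0.24 uM Alexa 594-labeled) in 100 mM sodium acetate pH 7 with 20 uM heparin, 6 hr at 37 C. ThT 30 uM added, 1 hr ambient; Alexa 594 FP and total fluorescence read at 555/632 nm.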
# Hits are given with their value; – = inactive; ? = inconclusive; · = no result given; [ ] = dose if it differs, or a comment. The call rests on the fitted dose curve; in most records, active means well fitted curve in the direction sought with a large enough effect; inconclusive means small, poorly fitted or top-dose-only effect, or another doubt; inactive means no such curve, though single readings can be large; an effect the other way counts as inactive or inconclusive.
SMILES,Tau ThT inhib,RORgamma inh,Tau fibril FP,VP16 counter,Tau fluor counter
O=C(N/N=C/c1c(O)ccc2ccccc12)c1ccc(CO)nc1,·,4µM,·,6.3µM,·
CCCCCCc1ccc(C(=O)CCN(C)C)cc1,·,·,·,–,·
Cc1cccnc1NC(=S)NC(=O)/C=C/c1ccccc1,?,4.5µM,–,6.3µM,–
OC(CNc1ncnc2sccc12)c1ccccc1 (centres undefined),·,?,·,6.3µM,·
Cc1ccnc(NC(=S)NC(=O)/C=C/c2ccccc2)c1,–,2.8µM,–,?,–
Cc1ccc(CCNS(=O)(=O)c2ccc3c(c2)C(C(C)C)C(=O)N3)cc1 (centres undefined),–,·,–,·,–
COc1cc(C=Nc2cccc(C)c2)c(O)c([N+](=O)[O-])c1,7.9µM,–,–,–,–
O=C(NC(=S)NC1CCCC1)c1ccccc1,·,7.1µM,·,10µM,·
Cc1cc(C)c2c(N)c(C(=O)Nc3ccccc3C(F)(F)F)sc2n1,–,·,–,·,–
COc1cc(NC(=S)NCCC(c2ccccc2)c2ccccc2)cc(OC)c1,–,4.5µM,?,8.9µM,?
Cn1c(=O)n(C)c2cc(/C=N/NC(=S)NCc3ccccc3)ccc21,?,10µM,?,?,?
Cc1cccnc1NC(=S)NCc1ccco1,–,2µM,–,?,–
CCCCOc1ccccc1C(=O)N(Cc1sccc1C)C1CCS(=O)(=O)C1 (centres undefined),–,·,–,·,–
CC1CC2=C(NC(=S)NC2c2cccc(F)c2)/C(=C/c2cccc(F)c2)C1 (centres undefined),–,1µM,–,4.5µM,–
CCn1c(-c2cccn(Cc3ccccc3)c2=O)n[nH]c1=S,–,–,–,–,–
COc1cc(/C=C(/C#N)c2nc(-c3cc4ccccc4oc3=O)cs2)cc([N+](=O)[O-])c1O,?,–,?,–,?
CNC(=O)[C@@H](Cc1ccccc1)N(C)C(=O)[C@@H](Cc1ccc2ccccc2c1)N(C)C(=O)/C=C/CC(C)(C)N,–,–,–,–,–
COc1ccc(/C=N/Nc2nc(Nc3ccccc3)nc(N3CCCCC3)n2)cc1OC,–,–,–,–,?
COc1ccc(NC(=O)CN(c2ccc(C)cc2)S(=O)(=O)c2c(C)nn(C)c2C)cc1OC,–,16µM,–,?,–
COc1ccc(NC(=O)c2ccc(-c3ccc(-c4noc(C)n4)cc3C)cc2)cc1N1CCN(C)CC1,?,20µM,–,32µM,?
CCOc1ccc(Nc2nc3ccccc3c(=O)s2)cc1,–,4µM,–,?,–
CCOC(=O)c1cnc2c(C)cccc2c1Nc1ccc(N2CCOCC2)cc1,22µM,–,?,–,?
CCOc1cc(Cl)c(S(=O)(=O)n2ccnc2)cc1Cl,–,·,–,·,–
Cc1ccc(Nc2nc(N/N=C/c3c[nH]c4ccccc34)nc(N3CCOCC3)n2)cc1,?,11µM,–,?,?
COc1ccc(C(CC(=O)c2ccc(O)cc2)S(=O)(=O)c2ccc(C)cc2)cc1 (centres undefined),–,1.8µM,?,10µM,?
SMILES,Tau ThT inhib,RORgamma inh,Tau fibril FP,VP16 counter,Tau fluor counter
CN(C)c1ccc(NC(=O)Cn2c(=O)n(Cc3ccccc3)c(=O)c3ccccc32)cc1,?,–,–,–,18µM[quencher]
CCOc1ccc(-c2nc(SCC(=O)Nc3ccc4c(c3)OCCO4)c(-c3ccc(F)cc3)[nH]2)cc1,–,·,–,·,14µM[quencher]
O=c1cc(O)c(Cl)c[nH]1,·,–,·,–,·
CCOC(=O)N1CCN(C(=O)c2ccc3c(=O)n(Cc4ccccc4)c(=S)[nH]c3c2)CC1,–,12.6µM,–,?,–
COC(=O)c1nn(-c2ccc(OC)cc2)c(=O)cc1NN,14µM,–,?,–,–
O=C(NNC(=O)c1ccccc1OCc1ccccc1)c1ccccc1F,·,–,·,–,·
O=C(O)/C=C\C(=O)Nc1ccc(N2CCN(c3cccc(Cl)c3)CC2)cc1,?,–,–,–,–
CCC(C(=O)O)N1C(=O)/C(=C/c2cccn2C)SC1=S (centres undefined),12.6µM,–,–,–,–
O=C(Nc1ccc(OC(F)F)c(Cl)c1)C(c1ccccc1)c1ccccc1,–,?,28µM,?,?
Cc1[nH]c2ccccc2c1C(=O)COC(=O)c1c(-c2ccccc2Cl)noc1C,–,–,?,?,?
CC(C)=CCC/C(C)=C/CO/N=C1/[C@H]2O[C@@H]2[C@@H](O)[C@H]2[C@H]1CCn1c(=O)n(Cc3cc4c(cc3Cl)OCO4)c(=O)n12,–[11.5 µM],–[10 µM],–[11.6 µM],–[10 µM],–[11.6 µM]
CC(C)CNC(=S)NC(=O)c1ccc([N+](=O)[O-])cc1,–,4.47µM,–,14.1µM,–
Cc1cc(NC(=O)C(C)(C)Oc2ccc(Cl)cc2)cc(-c2nc3ncccc3o2)c1O,–,·,–,·,–
O=C1CCc2cc(S(=O)(=O)NC(Cc3ccccc3)C(=O)NCC3CCCO3)ccc2N1 (centres undefined),?,7.94µM,–,–,–
COc1ccc(-c2nc(SCC(=O)Nc3ccc4c(c3)OCCO4)c(-c3ccccc3)[nH]2)cc1,?,·,?,·,8.9µM[quencher]
CC(=O)NC(CC(=O)Nc1nc(-c2ccc(N(C)S(C)(=O)=O)cc2)cs1)c1ccccc1 (centres undefined),·,–,·,11.2µM,·
C/C(=N\NC(=O)C(C)Sc1ccccc1)c1ccc([N+](=O)[O-])cc1 (centres undefined),·,?,·,–,·
CC(C)CCNC(=O)c1cccc(Nc2nc3ccccc3n3nnnc23)c1,–,·,–,·,–
S=C(Nc1cccc(Cl)c1)Nc1ccccc1Oc1ccccc1,–,10µM,?,?,?
O=C(Nc1nc2ccccc2[nH]1)c1ccccc1,–,6.3µM,–,7.9µM,–
COc1ccc(-c2cc3ccc(O)c(CN4CCCC(C)C4)c3oc2=O)cc1OC (centres undefined),?,·,–,·,–
COc1cccc(-n2c(=O)c3sccc3n(Cc3cc(=O)n4cc(Cl)ccc4n3)c2=O)c1,–,·,–,·,–
CSc1ncc(C(=O)Nc2cc(C)cc(C)c2)c(-c2ccccc2)n1,–,·,–,·,–
COC(=O)/C=C1\SC(=Nc2ccc(OC)cc2)NC1=O,?,–,–,–,–
COc1ccccc1-c1cc(C(F)(F)F)nc(N2CCCC2)n1,–,–,?,–,–
CCN(CC(=O)Nc1c(C(=O)OC)[nH]c2ccc(Cl)cc12)c1ccc2c(c1)OCO2,?,–,–,–,7.9µM[quencher]
O=C(Nc1nc2ccccc2s1)c1ccc(N2CCCCC2)c([N+](=O)[O-])c1,4.5µM,10µM,–,?,?
Nc1c(C(=O)NCc2ccc3c(c2)OCO3)c2nc3ccccc3nc2n1CCCN1CCOCC1,?,–,–,?,?
O=[N+]([O-])c1cc(Cl)ccc1N1CCCC1,–,–,–,–,–
Cn1c(SCC(=O)Nc2ncc(C(F)(F)F)cc2Cl)nnc1-c1ccc(Cl)cc1,–,10µM,–,11µM,–
